The record followed here is PubChem BioAssay.

Each structure is given as a SMILES string.

Sequence of Torsin-1A (Homo sapiens) (O14656 whole entry, looked up): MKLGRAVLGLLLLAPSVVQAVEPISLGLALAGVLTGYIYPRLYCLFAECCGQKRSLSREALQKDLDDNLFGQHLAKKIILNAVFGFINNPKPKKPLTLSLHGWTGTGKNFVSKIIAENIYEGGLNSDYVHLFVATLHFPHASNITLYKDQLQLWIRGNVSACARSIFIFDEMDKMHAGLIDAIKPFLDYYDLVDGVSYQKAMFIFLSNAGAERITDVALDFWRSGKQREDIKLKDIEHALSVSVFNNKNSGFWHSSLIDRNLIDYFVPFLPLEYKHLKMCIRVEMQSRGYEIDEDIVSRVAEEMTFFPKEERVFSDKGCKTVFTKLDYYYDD

The experiment addresses Torsin-1A (Homo sapiens) (UniProt O14656). Kind of experiment: torsin A binders from cell lysate, primary screen, small-molecule microarray, wild-type, 635/667 nm (AID 1149). As to conditions: COS7 hTOR1A-WT lysate, 635 nm fluorescence, higher = more signal.
As to `C=CC[C@]1(C(=O)O)N=C(c2ccc(OCCCO)cc2)O[C@H]1c1ccccc1CN=[N+]=[N-]`, the composite z-score stood at 0.0499.
To `C[N+](C)(C)CCCCNC(=O)[C@H]1C[C@H]2C(=O)N3CCC[C@H]3C(=O)N2[C@H]1c1ccc(O)cc1` belongs 1.84; to `[N-]=[N+]=NCc1ccccc1[C@@H]1OC(c2ccc(OCCCO)cc2)=N[C@]1(Cc1ccccc1)C(=O)O`, 0.497.
Molecule `CN(C)CCCN1C(=O)[C@@]2(c3ccc([N+](=O)[O-])cc3)CC(=O)N(C3CCCCC3)[C@@H]2c2ccc(CO)cc21` yielded a composite z-score of -0.954.
To `CCOC1=C2C(c3ccc(C)cc3)N(S(=O)(=O)c3ccc(C)cc3)CC2n2c(=O)n(-c3ccccc3)c(=O)n2C1` (stereo unspecified) belongs 0.301.
To `O=C1c2ccccc2[C@](Cc2ccccc2I)(C(=O)O)[C@H](c2ccc(CO)cc2)N1Cc1ccccc1C(F)(F)F` belongs -0.242; to `CCCCCCCCCCC(O)C1C=CC2C(=O)N(c3ccccc3)C(=O)C2N1Nc1ccc([N+](=O)[O-])cc1` (stereo unspecified), 0.0415; to `CCOC(=O)C1=CC[C@@H](c2cccc(Cl)c2)N(S(=O)(=O)c2ccc(C)cc2)[C@H]1c1ccc(C#N)cc1`, 0.384.
`CCCCCCC#C[Si](O[C@H](c1ccccc1)c1cn([C@H](C)c2ccccc2)nn1)(C(C)C)C(C)C`: the composite z-score was found to be 0.381.
Take `O=C(NCC(F)(F)F)[C@@H]1c2ccccc2C(=O)N(Cc2ccccc2)[C@H]1c1ccc(CO)cc1`: the composite z-score came out at 0.111.
To `O=C1OCC=C[C@H]2OC34C=CCN(c5ccc(Cl)cc5)C(=O)[C@H]3N(CCCO)C(=O)[C@@H]4[C@@H]12` (stereo partly specified) belongs 0.626; to `CCOC(=O)N1C(c2ccc(OCCCO)cc2)=NC(C(=O)OC)N1C(=O)OCC` (stereo unspecified), 0.497; to `Cc1ccc(S[C@]2(C(=O)NCC(F)(F)F)CC(=O)N(C3Cc4ccccc4C3)[C@@H]2c2ccc(CO)cc2I)cc1`, 0.108.
For `[N-]=[N+]=Nc1ccccc1C[C@]1(C(=O)N2CCCCC2)N=C(c2ccc(OCCCO)cc2)O[C@H]1c1ccccc1N=[N+]=[N-]` the value was 0.656; for `C=CCNC(=O)[C@H]1[C@@H]2C(=O)O[C@@H](c3ccccc3)[C@@H](c3ccccc3)N2[C@@H](c2ccc(O)cc2)[C@]12C(=O)Nc1ccc(C#Cc3ccc(OC)cc3)cc12`, 0.11.
Molecule `[N-]=[N+]=NCc1ccccc1C[C@]1(C(=O)NCc2ccccc2)COC(c2ccc(OCCCO)cc2)=N1` returned a composite z-score of -0.328.
For `O=C1OCC=C[C@H]2OC34C=CCN(CCN5CCOCC5)C(=O)[C@H]3N(CCCCCCO)C(=O)[C@@H]4[C@@H]12` (stereo partly specified) the value was 0.135.
For `[N-]=[N+]=Nc1ccccc1[C@H]1OC(c2ccc(OCCCO)cc2)=N[C@@]1(CCS(=O)(=O)c1ccccc1)C(=O)N1CCOCC1` the value was 0.35; for `COC(=O)[C@@]1(Cc2ccccc2)[C@H]2c3cc(C(=O)N(C)C)n(Cc4cc(F)c(F)c(F)c4)c3C[C@H]2CN1C(=O)c1ccccc1`, 0.0663; for `O=C1O[C@H](c2ccccc2)[C@H](c2ccccc2)N2[C@H]1[C@@H](C(=O)N1CCCCCCC1)[C@]1(C(=O)Nc3ccc(C#CC4=CCCCC4)cc31)[C@H]2c1ccc(O)cc1`, 3.97.
With `[N-]=[N+]=NCc1ccccc1C[C@]1(C(N)=O)N=C(c2ccc(OCCCO)cc2)O[C@H]1c1ccccc1N=[N+]=[N-]`, the composite z-score turned out to be 0.0331.
Consider `C=CCOC(=O)[C@H]1[C@@H]2C(=O)O[C@@H](c3ccccc3)[C@@H](c3ccccc3)N2[C@@H](c2ccc(OCCOC(=O)[C@H]3C[C@H]4C(=O)N[C@@H](CCCC[N+](C)(C)C)C(=O)N4[C@H]3c3ccc(O)cc3)cc2)[C@]12C(=O)Nc1ccccc12`, for which the composite z-score is 0.475.
For `CC(C)NC(=O)[C@@]1(c2ccc([N+](=O)[O-])cc2)CC(=O)N(C(C)C)[C@@H]1c1ccc(CO)cc1` the value was 0.592; for `COc1ccc([Si](C)(C)[C@@H]2[C@@H](CCn3cc([C@H](O)c4ccccc4)nn3)O[C@]3(C(=O)N(C)c4ccccc43)[C@H]2C)cc1`, -0.507.
To `COCCOC(=O)N1C(=O)[C@@]2(c3cc(C#CC4=CCCCC4)ccc31)[C@H](C(=O)N1CCN(c3ncccn3)CC1)[C@H]1C(=O)O[C@H](c3ccccc3)[C@H](c3ccccc3)N1[C@@H]2c1ccc(OCCO)cc1` belongs 0.804; to `C=CCOC(=O)[C@@H]1[C@H]2C(=O)O[C@H](c3ccccc3)[C@H](c3ccccc3)N2[C@H](c2ccc(OCCOC(=O)[C@H]3C[C@H]4C(=O)N[C@@H](CC(C)C)C(=O)N4[C@H]3c3cccc(OCCO)c3)cc2)[C@@]12C(=O)Nc1ccc(I)cc12`, 1.
